The entries come from a sample that favours the strongest signals as a whole.
Key:
Experiment in all cases: glycan array binding signal (z-score within array); higher = stronger binding
Details in all cases: glycan notation: IUPAC condensed, linker removed
Fuc(a1-2)Gal = molecular target: Fuc(a1-2)Gal
How it was run: (§1)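 The binding signal is a Z-score computed within each array and averaged over linkers. Arrays of the same protein sequence at different concentrations or buffers were also averaged together. Data originate from 3228 arrays in the Consortium for Functional Glycomics database, kept only where the protein sequence was available.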

[1] = molecular target: Fuc(a1-2)Gal(b1-4)GlcNAc(b1-6)GalNAc
How it was run: as §1

[2] = molecular target: Fuc(a1-2)Gal3S(b1-4)GlcNAc
How it was run: as §1

[3] = molecular target: Fuc(a1-2)Gal6S(b1-3)GlcNAc
How it was run: as §1

[4] = molecular target: Fuc(a1-2)[Gal(a1-3)]Gal(b1-3)GlcNAc(b1-3)GalNAc
How it was run: as §1

[5] = molecular target: Fuc(a1-2)[Gal(a1-3)]Gal(b1-3)GlcNAc(b1-6)GalNAc
How it was run: as §1

[6] = molecular target: Fuc(a1-2)[Gal(a1-3)]Gal(b1-4)[Fuc(a1-3)]Glc
How it was run: as §1

[7] = molecular target: Fuc(a1-2)[Gal(a1-4)]Gal(b1-4)GlcNAc
How it was run: as §1

[8] = molecular target: Fuc(a1-2)[GalNAc(a1-3)]Gal(b1-3)GalNAc(a1-3)[Fuc(a1-2)]Gal(b1-4)GlcNAc
How it was run: as §1

[9] = molecular target: Fuc(a1-2)[GalNAc(a1-3)]Gal(b1-3)GlcNAc(b1-2)Man(a1-3)[Fuc(a1-2)[GalNAc(a1-3)]Gal(b1-3)GlcNAc(b1-2)Man(a1-6)]Man(b1-4)GlcNAc(b1-4)GlcNAc
How it was run: as §1

[10] = molecular target: Fuc(a1-2)[GalNAc(a1-3)]Gal(b1-4)GlcNAc(b1-2)Man
How it was run: as §1

[11] = molecular target: Fuc(a1-2)[GalNAc(a1-3)]Gal(b1-4)GlcNAc(b1-3)Gal(b1-4)GlcNAc(b1-3)Gal(b1-4)GlcNAc
How it was run: as §1

[12] = molecular target: Fuc(a1-2)[GalNAc(a1-4)]Gal(b1-4)GlcNAc
How it was run: as §1

[13] = molecular target: Fuc(a1-3)[Gal(b1-4)]GlcNAc(b1-2)Man(a1-3)[Fuc(a1-3)[Gal(b1-4)]GlcNAc(b1-2)Man(a1-6)]Man(b1-4)GlcNAc(b1-4)[Fuc(a1-6)]GlcNAc
How it was run: as §1

[14] = molecular target: Fuc(a1-3)[Gal(b1-4)]GlcNAc(b1-3)GalNAc
How it was run: as §1

[15] = molecular target: Gal(a1-3)Gal(b1-3)GlcNAc(b1-6)GalNAc
How it was run: as §1

[16] = molecular target: Gal(a1-3)Gal(b1-3)[Fuc(a1-4)]GlcNAc(b1-2)Man(a1-3)[Gal(a1-3)Gal(b1-3)[Fuc(a1-4)]GlcNAc(b1-2)Man(a1-6)]Man(b1-4)GlcNAc(b1-4)GlcNAc
How it was run: as §1

Gal(a1-3)Gal(b1-4)Glc = molecular target: Gal(a1-3)Gal(b1-4)Glc
How it was run: as §1

[17] = molecular target: Gal(a1-3)Gal(b1-4)GlcNAc(b1-3)GalNAc
How it was run: as §1

[18] = molecular target: Gal(b1-3)GlcNAc(b1-3)Gal(b1-4)GlcNAc(b1-2)[Gal(b1-3)GlcNAc(b1-3)Gal(b1-4)GlcNAc(b1-6)]Man(a1-6)[Gal(b1-3)GlcNAc(b1-3)Gal(b1-4)GlcNAc(b1-2)Man(a1-3)]Man(b1-4)GlcNAc(b1-4)[Fuc(a1-6)]GlcNAc
How it was run: as §1

[19] = molecular target: Gal(b1-4)GlcNAc(b1-2)Man(a1-3)[Gal(b1-4)GlcNAc(b1-2)Man(a1-6)]Man(b1-4)GlcNAc(b1-4)GlcNAc
How it was run: as §1

[20] = molecular target: Gal(b1-4)GlcNAc(b1-2)[Gal(b1-4)GlcNAc(b1-4)]Man(a1-3)[Gal(b1-4)GlcNAc(b1-2)[Gal(b1-4)GlcNAc(b1-6)]Man(a1-6)]Man(b1-4)GlcNAc(b1-4)GlcNAc
How it was run: as §1

[21] = molecular target: Gal(b1-4)GlcNAc(b1-2)[Gal(b1-4)GlcNAc(b1-6)]Man(a1-6)[Gal(b1-4)GlcNAc(b1-2)Man(a1-3)]Man(b1-4)GlcNAc(b1-4)[Fuc(a1-6)]GlcNAc
How it was run: as §1

[22] = molecular target: Gal(b1-4)GlcNAc(b1-3)Gal(b1-4)GlcNAc(b1-2)[Gal(b1-4)GlcNAc(b1-3)Gal(b1-4)GlcNAc(b1-6)]Man(a1-6)[Gal(b1-4)GlcNAc(b1-3)Gal(b1-4)GlcNAc(b1-2)Man(a1-3)]Man(b1-4)GlcNAc(b1-4)GlcNAc
How it was run: as §1

[23] = molecular target: Gal3S(b1-3)[Fuc(a1-4)]GlcNAc
How it was run: as §1

GalNAc(a1-3)GalNAc = molecular target: GalNAc(a1-3)GalNAc
How it was run: as §1

[24] = molecular target: GalNAc(a1-3)GalNAc(b1-3)Gal(a1-4)Gal(b1-4)GlcNAc
How it was run: as §1

[25] = molecular target: GalNAc(b1-3)Gal(a1-6)Gal(b1-4)Glc
How it was run: as §1

[26] = molecular target: GalNAc(b1-4)GlcNAc(b1-2)Man
How it was run: as §1

[27] = molecular target: GalNAc3S(b1-4)[Fuc(a1-3)]GlcNAc
How it was run: as §1

GalNAc4S6S(b1-4)GlcNAc = molecular target: GalNAc4S6S(b1-4)GlcNAc
How it was run: as §1

[28] = molecular target: GlcNAc(a1-4)Gal(b1-4)GlcNAc(b1-3)Gal(b1-4)Glc
How it was run: as §1

[29] = molecular target: GlcNAc(a1-4)Gal(b1-4)GlcNAc(b1-3)Gal(b1-4)[Fuc(a1-3)]GlcNAc(b1-3)Gal(b1-4)[Fuc(a1-3)]GlcNAc
How it was run: as §1

[30] = molecular target: GlcNAc(a1-6)Gal(b1-4)GlcNAc
How it was run: as §1

GlcNAc(b1-3)Fuc = molecular target: GlcNAc(b1-3)Fuc
How it was run: as §1

[31] = molecular target: Kdn(a2-3)Gal(b1-4)[Fuc(a1-3)]GlcNAc
How it was run: as §1

[32] = molecular target: Man(a1-2)Man(a1-6)[Man(a1-3)]Man(a1-6)[Man(a1-2)Man(a1-2)Man(a1-3)]Man
How it was run: as §1

Neu5Ac(a2-3)Gal = molecular target: Neu5Ac(a2-3)Gal
How it was run: as §1

[33] = molecular target: Neu5Ac(a2-3)Gal(b1-4)GlcNAc
How it was run: as §1

[34] = molecular target: Neu5Ac(a2-3)Gal(b1-4)GlcNAc(b1-3)Gal(b1-4)GlcNAc(b1-3)[Neu5Ac(a2-3)Gal(b1-4)GlcNAc(b1-3)Gal(b1-4)GlcNAc(b1-6)]GalNAc
How it was run: as §1

[35] = molecular target: Neu5Ac(a2-3)Gal(b1-4)GlcNAc(b1-3)[Neu5Ac(a2-3)Gal(b1-4)GlcNAc(b1-6)]GalNAc
How it was run: as §1

[36] = molecular target: Neu5Ac(a2-3)Gal(b1-4)GlcNAc6S
How it was run: as §1

[37] = molecular target: Neu5Ac(a2-3)Gal6S(b1-4)GlcNAc
How it was run: as §1

[38] = molecular target: Neu5Ac(a2-3)[GalNAc(b1-4)]Gal(b1-4)Glc
How it was run: as §1

[39] = molecular target: Neu5Ac(a2-3)[GalNAc(b1-4)]Gal(b1-4)GlcNAc(b1-3)GalNAc
How it was run: as §1

[40] = molecular target: Neu5Ac(a2-6)Gal(b1-4)GlcNAc(b1-2)Man(a1-3)[Neu5Ac(a2-3)Gal(b1-4)GlcNAc(b1-2)Man(a1-6)]Man(b1-4)GlcNAc(b1-4)GlcNAc
How it was run: as §1

[41] = molecular target: Neu5Ac(a2-6)Gal(b1-4)GlcNAc(b1-2)Man(a1-6)[GlcNAc(b1-2)Man(a1-3)]Man(b1-4)GlcNAc(b1-4)GlcNAc
How it was run: as §1

[42] = molecular target: Neu5Ac(a2-8)Neu5Ac(a2-3)[Gal(b1-3)GalNAc(b1-4)]Gal(b1-4)Glc
How it was run: as §1

[43] = molecular target: Neu5Ac(a2-8)Neu5Ac(a2-8)Neu5Ac(a2-8)Neu5Ac(a2-3)[GalNAc(b1-4)]Gal(b1-4)Glc
How it was run: as §1

[44] = molecular target: Neu5Gc(a2-6)Gal(b1-4)GlcNAc
How it was run: as §1

Neu5Gc(a2-6)GalNAc = molecular target: Neu5Gc(a2-6)GalNAc
How it was run: as §1

B1: Cohesin-hDC-ASGPR (Homo sapiens) (protein)
chain: LDDLDAVRIKVDTVNAKPGDTVRIPVRFSGIPSKGIANCDFVYSYDPNVLEIIEIEPGDIIVDPNPDKSFDTAVYPDRKIIVFLFAEDSGTGAYAITKDGVFATIVAKVKEGAPNGLSVIKFVEVGGFANNDLVEQKTQFFDGGANVGDTTEPATPTTPVTTPTTTDDLDAASQNSKFQRDLVTLRTDFSNFTSNTVAEIQALTSQGSSLEETIASLKAEVEGFKQERQAGVSELQEHTTQKAHLGHCPHCPSVCVPVHSEMLLRVQQLVQDLKKLTCQVATLNNNASTEGTCCPVNWVEHQDSCYWFSHSGMSWAEAEKYCQLKNAHLVVINSREEQNFVQKYLGSAYTWMGLSDPEGAWKWVDGTDYATGFQNWKPGQPDDWQGHGLGGGEDCAHFHPDGRWNDDVCQRPYHWVCEAGLGQTSQESHHHHHH
glycan array binding signal (z-score) (Fuc(a1-2)Gal): -0.306
glycan array binding signal (z-score) [1]: 2.81
glycan array binding signal (z-score) [2]: -0.377
glycan array binding signal (z-score) [3]: -0.246
glycan array binding signal (z-score) [4]: -0.407
glycan array binding signal (z-score) [5]: 2.85
glycan array binding signal (z-score) [6]: -0.481
glycan array binding signal (z-score) [7]: -0.495
glycan array binding signal (z-score) [8]: 3.55
glycan array binding signal (z-score) [9]: 2.83
glycan array binding signal (z-score) [10]: 2.03
glycan array binding signal (z-score) [11]: 1.93
glycan array binding signal (z-score) [12]: 3.15
glycan array binding signal (z-score) [13]: -0.501
glycan array binding signal (z-score) [14]: -0.391
glycan array binding signal (z-score) [15]: 2.9
glycan array binding signal (z-score) [16]: -0.322
glycan array binding signal (z-score) (Gal(a1-3)Gal(b1-4)Glc): -0.483
glycan array binding signal (z-score) [17]: -0.475
glycan array binding signal (z-score) [18]: 0.077
glycan array binding signal (z-score) [19]: -0.447
glycan array binding signal (z-score) [20]: -0.517
glycan array binding signal (z-score) [21]: -0.504
glycan array binding signal (z-score) [22]: 1.87
glycan array binding signal (z-score) [23]: -0.306
glycan array binding signal (z-score) (GalNAc(a1-3)GalNAc): 2.37
glycan array binding signal (z-score) [24]: 1.97
glycan array binding signal (z-score) [25]: 2.84
glycan array binding signal (z-score) [26]: 2.86
glycan array binding signal (z-score) [27]: -0.502
glycan array binding signal (z-score) (GalNAc4S6S(b1-4)GlcNAc): -0.516
glycan array binding signal (z-score) [28]: -0.508
glycan array binding signal (z-score) [29]: -0.444
glycan array binding signal (z-score) [30]: -0.439
glycan array binding signal (z-score) (GlcNAc(b1-3)Fuc): -0.443
glycan array binding signal (z-score) [31]: -0.485
glycan array binding signal (z-score) [32]: -0.48
glycan array binding signal (z-score) (Neu5Ac(a2-3)Gal): -0.335
glycan array binding signal (z-score) [33]: -0.453
glycan array binding signal (z-score) [34]: -0.339
glycan array binding signal (z-score) [35]: -0.495
glycan array binding signal (z-score) [36]: -0.518
glycan array binding signal (z-score) [37]: -0.517
glycan array binding signal (z-score) [38]: 2.91
glycan array binding signal (z-score) [39]: 1.83
glycan array binding signal (z-score) [40]: -0.471
glycan array binding signal (z-score) [41]: -0.387
glycan array binding signal (z-score) [42]: 3.87
glycan array binding signal (z-score) [43]: 2.95
glycan array binding signal (z-score) [44]: -0.392
glycan array binding signal (z-score) (Neu5Gc(a2-6)GalNAc): 2.81

Source: the supplement of paper PMC8728848
